Measurements: the supplement of paper PMC11732987, “Enantioselective OTUD7B fragment discovery through chemoproteomics screening and high-throughput optimisation” (Communications Chemistry, 2025)

Assays:
Experiment in all cases: log2 ratio of Biotin-Ahx-Ub-VS probe labelling (fragment/DMSO); higher = less target engagement (more negative = stronger competition), active = hit call of the paper (q ≤ 0.05, log2 ratio ≤ -1)
Settings in all cases: compound concentration: 200 uM; treatment time: 3 h
USP34 = USP34 (UniProt Q70CQ2)
Method in brief: (§1)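 Each value is an average log2 ratio of fragment to vehicle, tested by unpaired t-test. The underlying Spectronaut label-free quantities were global-median-normalised, and only proteins with ≥2 unique peptides were included. Triplicate HEK293T lysate samples (495 µg) were exposed to fragment at 200 µM or vehicle for 3 h, then to Biotin-Ahx-Ub-VS at 0.5 µM final for 1 h, before NeutrAvidin enrichment of labelled DUBs, LysC and trypsin digestion, and diaPASEF LC-MS/MS.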

USP36 = target: T1, USP36 (UniProt Q9P275)
T1 sequence (whole entry): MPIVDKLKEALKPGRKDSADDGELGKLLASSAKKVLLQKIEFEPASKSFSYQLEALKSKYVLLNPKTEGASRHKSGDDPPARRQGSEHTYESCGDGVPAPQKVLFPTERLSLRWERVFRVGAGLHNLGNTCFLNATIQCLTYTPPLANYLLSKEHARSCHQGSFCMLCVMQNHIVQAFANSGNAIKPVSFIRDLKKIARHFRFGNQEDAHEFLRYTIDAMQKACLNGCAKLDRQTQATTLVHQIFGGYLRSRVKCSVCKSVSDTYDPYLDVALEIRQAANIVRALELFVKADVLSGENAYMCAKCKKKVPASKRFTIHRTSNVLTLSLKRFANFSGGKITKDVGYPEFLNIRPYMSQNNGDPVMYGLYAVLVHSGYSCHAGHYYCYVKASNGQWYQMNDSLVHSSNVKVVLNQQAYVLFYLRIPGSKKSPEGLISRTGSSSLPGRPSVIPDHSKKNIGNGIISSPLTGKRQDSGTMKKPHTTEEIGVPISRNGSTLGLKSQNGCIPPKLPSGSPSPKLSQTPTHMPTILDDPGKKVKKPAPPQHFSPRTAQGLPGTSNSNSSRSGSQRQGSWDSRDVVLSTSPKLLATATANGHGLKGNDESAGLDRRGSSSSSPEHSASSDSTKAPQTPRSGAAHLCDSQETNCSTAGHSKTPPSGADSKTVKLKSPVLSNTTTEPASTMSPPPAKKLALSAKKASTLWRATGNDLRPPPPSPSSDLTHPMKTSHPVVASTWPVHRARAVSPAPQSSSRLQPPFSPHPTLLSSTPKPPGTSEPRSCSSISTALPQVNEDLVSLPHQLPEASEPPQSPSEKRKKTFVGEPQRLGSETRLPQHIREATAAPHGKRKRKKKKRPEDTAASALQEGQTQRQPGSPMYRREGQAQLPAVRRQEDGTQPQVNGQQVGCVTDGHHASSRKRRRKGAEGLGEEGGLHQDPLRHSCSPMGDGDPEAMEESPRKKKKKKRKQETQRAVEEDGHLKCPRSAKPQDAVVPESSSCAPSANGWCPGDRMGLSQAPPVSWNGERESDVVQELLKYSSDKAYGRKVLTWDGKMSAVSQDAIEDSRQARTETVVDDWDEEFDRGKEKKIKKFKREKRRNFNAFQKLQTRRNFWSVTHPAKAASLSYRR
Method in brief: as §1

USP38 = target: T2, USP38 (UniProt Q8NB14)
T2 sequence (whole entry): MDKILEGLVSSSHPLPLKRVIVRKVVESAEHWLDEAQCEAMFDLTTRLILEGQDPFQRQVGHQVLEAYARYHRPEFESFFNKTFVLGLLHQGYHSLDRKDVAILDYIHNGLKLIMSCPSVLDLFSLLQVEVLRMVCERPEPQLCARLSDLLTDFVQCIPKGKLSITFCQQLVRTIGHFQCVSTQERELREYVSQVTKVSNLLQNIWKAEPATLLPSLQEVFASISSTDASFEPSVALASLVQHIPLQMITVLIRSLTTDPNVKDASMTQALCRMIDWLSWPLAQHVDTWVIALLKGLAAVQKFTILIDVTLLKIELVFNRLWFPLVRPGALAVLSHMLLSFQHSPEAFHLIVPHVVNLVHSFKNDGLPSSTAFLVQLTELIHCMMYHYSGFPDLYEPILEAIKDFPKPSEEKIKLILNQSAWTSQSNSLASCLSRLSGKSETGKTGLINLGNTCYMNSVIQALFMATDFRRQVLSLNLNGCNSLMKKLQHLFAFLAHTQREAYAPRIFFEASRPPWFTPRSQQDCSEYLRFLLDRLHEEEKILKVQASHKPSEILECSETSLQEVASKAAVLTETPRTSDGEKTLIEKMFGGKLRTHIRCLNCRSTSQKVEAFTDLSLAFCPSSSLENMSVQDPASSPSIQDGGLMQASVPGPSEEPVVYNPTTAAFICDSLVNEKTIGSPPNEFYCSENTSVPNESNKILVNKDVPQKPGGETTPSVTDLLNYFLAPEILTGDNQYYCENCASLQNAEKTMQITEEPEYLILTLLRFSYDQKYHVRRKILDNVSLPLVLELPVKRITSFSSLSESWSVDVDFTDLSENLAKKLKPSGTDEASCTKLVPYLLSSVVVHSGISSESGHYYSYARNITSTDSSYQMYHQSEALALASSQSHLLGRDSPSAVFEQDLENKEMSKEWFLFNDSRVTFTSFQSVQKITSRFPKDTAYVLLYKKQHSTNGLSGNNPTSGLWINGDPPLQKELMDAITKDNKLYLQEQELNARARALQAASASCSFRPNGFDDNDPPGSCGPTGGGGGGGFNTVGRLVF
Method in brief: as §1

USP39 = target: T3, USP39 (UniProt Q53GS9)
T3 sequence (whole entry): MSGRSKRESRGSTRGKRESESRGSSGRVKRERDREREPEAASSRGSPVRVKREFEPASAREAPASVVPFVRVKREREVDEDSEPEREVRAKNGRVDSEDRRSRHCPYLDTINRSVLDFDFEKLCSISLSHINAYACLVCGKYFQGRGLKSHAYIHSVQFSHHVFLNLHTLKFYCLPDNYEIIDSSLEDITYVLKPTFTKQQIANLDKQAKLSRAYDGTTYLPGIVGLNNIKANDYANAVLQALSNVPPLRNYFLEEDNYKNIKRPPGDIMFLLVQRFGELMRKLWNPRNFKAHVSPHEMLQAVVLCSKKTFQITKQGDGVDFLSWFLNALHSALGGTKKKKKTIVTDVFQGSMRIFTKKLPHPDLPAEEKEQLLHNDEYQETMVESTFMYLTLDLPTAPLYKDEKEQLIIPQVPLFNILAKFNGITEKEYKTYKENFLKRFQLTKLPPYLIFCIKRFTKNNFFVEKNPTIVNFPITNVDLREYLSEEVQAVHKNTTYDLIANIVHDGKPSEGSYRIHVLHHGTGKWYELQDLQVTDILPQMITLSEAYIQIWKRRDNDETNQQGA
Method in brief: as §1

USP4 = target: T4, USP4 (UniProt Q13107)
T4 sequence (whole entry): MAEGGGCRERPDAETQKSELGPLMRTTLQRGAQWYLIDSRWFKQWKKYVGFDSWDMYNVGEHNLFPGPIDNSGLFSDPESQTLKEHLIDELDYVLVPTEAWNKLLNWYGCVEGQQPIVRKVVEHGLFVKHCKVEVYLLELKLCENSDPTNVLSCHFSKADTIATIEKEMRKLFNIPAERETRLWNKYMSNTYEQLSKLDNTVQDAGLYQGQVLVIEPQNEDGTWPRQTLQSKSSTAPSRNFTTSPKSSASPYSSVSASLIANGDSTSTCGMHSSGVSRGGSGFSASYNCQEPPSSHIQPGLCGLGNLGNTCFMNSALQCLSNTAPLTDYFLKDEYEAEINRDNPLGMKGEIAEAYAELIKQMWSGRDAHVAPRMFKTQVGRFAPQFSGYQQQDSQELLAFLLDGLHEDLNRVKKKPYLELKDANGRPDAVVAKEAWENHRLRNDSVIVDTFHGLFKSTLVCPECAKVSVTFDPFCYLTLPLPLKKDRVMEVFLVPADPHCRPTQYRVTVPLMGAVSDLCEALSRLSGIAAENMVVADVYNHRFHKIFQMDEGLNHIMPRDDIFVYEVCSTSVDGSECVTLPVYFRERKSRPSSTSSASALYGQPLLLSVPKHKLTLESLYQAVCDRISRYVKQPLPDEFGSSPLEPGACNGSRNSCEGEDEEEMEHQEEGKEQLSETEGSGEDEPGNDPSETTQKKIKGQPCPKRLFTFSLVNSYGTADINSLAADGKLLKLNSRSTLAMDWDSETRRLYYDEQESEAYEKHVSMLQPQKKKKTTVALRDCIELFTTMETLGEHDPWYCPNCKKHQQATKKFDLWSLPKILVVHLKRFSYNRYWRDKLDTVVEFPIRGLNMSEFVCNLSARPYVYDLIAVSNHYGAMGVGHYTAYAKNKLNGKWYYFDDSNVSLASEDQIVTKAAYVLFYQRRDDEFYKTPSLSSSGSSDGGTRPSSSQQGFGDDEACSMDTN
Method in brief: as §1

Measured: log2 ratio of Biotin-Ahx-Ub-VS probe labelling

USP34, sequence (Q70CQ2 whole entry, the tested form may be a part): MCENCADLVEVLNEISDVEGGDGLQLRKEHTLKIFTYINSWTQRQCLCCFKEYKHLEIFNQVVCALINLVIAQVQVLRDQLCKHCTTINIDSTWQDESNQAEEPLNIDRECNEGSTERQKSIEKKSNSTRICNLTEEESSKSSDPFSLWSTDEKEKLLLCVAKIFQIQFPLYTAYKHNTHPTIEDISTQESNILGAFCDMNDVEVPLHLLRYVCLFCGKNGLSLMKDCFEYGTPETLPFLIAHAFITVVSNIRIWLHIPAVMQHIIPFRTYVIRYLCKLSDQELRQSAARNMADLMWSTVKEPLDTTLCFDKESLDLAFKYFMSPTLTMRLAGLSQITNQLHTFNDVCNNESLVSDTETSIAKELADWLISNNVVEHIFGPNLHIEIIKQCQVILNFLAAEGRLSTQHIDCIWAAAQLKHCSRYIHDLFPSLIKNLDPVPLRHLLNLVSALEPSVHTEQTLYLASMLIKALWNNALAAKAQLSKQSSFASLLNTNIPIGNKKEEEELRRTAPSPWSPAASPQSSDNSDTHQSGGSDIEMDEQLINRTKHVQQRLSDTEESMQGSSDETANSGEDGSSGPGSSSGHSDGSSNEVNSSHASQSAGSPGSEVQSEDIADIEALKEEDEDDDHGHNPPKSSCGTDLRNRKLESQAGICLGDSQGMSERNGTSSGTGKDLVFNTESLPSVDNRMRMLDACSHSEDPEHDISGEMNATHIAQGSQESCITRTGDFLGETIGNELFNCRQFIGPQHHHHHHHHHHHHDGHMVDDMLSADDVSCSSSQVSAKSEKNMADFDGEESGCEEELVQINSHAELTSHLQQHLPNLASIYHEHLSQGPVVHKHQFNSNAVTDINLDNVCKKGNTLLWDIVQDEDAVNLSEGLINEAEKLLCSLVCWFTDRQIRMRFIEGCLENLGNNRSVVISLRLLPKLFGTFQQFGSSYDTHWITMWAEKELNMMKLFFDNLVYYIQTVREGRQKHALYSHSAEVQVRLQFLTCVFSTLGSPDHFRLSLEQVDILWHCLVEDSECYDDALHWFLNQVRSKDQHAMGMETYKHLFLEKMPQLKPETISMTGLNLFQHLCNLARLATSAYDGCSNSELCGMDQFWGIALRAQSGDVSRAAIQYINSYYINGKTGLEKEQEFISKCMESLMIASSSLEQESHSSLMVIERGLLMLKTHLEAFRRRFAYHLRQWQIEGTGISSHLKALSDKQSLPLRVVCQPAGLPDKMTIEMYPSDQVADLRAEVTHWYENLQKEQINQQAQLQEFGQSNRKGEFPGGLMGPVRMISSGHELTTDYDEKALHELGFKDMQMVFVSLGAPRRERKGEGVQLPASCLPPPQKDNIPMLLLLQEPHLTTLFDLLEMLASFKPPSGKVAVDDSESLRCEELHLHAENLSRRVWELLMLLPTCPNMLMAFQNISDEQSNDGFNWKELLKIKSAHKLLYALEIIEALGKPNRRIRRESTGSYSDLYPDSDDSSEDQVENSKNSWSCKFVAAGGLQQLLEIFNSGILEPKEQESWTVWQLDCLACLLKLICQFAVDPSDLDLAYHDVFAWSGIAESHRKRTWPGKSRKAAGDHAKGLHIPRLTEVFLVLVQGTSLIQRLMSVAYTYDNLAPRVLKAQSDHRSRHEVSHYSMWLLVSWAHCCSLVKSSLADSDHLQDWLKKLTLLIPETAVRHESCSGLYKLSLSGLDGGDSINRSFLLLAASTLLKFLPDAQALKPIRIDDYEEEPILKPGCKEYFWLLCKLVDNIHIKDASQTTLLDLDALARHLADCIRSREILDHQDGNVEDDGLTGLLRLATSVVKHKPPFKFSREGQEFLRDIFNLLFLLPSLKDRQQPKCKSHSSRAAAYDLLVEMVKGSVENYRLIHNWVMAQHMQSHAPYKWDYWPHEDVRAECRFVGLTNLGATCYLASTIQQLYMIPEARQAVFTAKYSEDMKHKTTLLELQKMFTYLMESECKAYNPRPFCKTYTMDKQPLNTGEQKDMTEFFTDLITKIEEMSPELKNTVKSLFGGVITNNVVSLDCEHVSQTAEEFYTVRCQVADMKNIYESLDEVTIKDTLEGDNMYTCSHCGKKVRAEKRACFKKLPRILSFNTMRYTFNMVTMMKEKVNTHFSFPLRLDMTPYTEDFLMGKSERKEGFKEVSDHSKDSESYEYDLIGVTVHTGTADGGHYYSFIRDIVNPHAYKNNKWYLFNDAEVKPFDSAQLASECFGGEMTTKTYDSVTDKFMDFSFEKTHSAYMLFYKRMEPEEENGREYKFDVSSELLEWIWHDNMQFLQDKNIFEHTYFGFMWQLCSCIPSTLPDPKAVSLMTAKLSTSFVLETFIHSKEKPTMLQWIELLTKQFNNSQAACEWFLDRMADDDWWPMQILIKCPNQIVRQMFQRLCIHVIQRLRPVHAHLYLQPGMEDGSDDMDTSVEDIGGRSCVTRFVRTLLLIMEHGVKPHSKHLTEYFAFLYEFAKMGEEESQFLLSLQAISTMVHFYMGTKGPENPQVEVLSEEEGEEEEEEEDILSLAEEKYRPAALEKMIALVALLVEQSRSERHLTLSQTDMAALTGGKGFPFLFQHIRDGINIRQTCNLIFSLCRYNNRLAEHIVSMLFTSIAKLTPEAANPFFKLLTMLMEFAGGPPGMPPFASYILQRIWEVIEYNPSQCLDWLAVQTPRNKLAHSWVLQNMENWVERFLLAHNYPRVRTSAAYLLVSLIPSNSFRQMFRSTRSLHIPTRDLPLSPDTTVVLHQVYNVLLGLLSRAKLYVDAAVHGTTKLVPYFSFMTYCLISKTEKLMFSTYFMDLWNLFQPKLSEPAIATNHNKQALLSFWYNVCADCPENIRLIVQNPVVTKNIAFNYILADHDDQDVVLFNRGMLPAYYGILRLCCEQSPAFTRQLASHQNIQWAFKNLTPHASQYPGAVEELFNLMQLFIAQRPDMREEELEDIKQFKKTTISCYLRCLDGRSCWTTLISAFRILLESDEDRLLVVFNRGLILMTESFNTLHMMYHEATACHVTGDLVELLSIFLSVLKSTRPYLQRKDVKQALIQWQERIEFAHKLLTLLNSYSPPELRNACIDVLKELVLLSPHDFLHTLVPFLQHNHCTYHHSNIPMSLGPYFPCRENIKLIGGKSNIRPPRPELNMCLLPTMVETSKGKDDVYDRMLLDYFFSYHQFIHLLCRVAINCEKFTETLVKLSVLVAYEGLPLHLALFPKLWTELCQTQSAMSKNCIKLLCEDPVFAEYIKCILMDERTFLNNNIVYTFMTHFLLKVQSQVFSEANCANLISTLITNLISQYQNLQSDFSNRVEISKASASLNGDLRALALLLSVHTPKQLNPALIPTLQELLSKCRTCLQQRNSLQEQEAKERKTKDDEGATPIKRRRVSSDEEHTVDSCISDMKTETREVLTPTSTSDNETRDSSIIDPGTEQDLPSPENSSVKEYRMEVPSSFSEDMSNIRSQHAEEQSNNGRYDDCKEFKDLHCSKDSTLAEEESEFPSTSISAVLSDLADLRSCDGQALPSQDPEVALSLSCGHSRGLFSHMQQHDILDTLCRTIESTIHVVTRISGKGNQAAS

O=C(CCl)NCCc1ccc2c(c1)OCCO2
inactive: USP34 -0.523 | USP36 -0.0707 | USP38 -0.0664 | USP39 -0.16 | USP4 -0.295
